This is a sample that favours compounds with a hit; in the whole collection about 6.8% have one here.
TSG101-PTAP inh = blocks PTAP/TSG101 interaction to inhibit HIV-1 budding; AID 493005; 340,000 tested, under 10 active; Q99816; Potency, µM (doses to about 115 µM), for the others: at the top dose activity change, negative = inhibition, most hits filed as inhibitors; Fluorescence polarization, FITC-PTAP peptide / Tsg101 binding; active means well fitted inhibition curve with a large enough effect in the main read-out, with a control signal flat, not every such curve was filed as active; inconclusive means small, poorly fitted or top-dose-only effect, or effect the other way, or a change in a side signal; inactive means no such curve, though single readings can be large or run the other way; further: % of control where 0% means no effect
Target sequence (Q99816 whole entry, looked up): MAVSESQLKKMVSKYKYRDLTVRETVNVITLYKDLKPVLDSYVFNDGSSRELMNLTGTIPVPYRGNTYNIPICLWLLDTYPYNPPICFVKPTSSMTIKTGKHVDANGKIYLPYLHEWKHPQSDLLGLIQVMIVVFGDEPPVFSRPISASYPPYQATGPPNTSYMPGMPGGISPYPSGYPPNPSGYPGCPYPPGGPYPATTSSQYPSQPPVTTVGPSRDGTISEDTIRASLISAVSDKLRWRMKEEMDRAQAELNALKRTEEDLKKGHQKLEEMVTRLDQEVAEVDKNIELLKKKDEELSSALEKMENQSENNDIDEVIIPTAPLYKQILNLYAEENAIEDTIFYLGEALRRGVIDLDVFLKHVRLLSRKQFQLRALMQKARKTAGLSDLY
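Fluorescence anisotropy tracks displacement of a FITC-tagged PTAP peptide (50 nM) from the Tsg101 binding domain (10 uM), following a 20 min room-temperature incubation at pH 7.5.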
MCF10A rerep = inducers of DNA re-replication in MCF 10A breast cells. MCF 10A DNA re-replication, Hoechst nuclear intensity, 48 h. Potency, µM (top dose mostly 46.1 µM), for the others: top-dose activity, positive = re-replication, most hits filed as activators. 350,000 tested, 2.9% active; further: % of control where 0% means no effect; nearly all actives have a fitted effect of over 50% in size
PINK1 modulator = changes PINK1 expression; 410,000 tested, 0.2% active; AID 624263; Potency, µM (series often up to 76.6 µM), without a hit: top-dose activation (PINK1 increase), usual class: activators; PINK1 immunofluorescence, high-content cytometry, 24 h; active means well fitted activation curve with a large enough effect; inconclusive means small, poorly fitted or top-dose-only effect; cell line not stated here; further: % of control where 0% means no effect; nearly all actives have a fitted effect of over 65% in size
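PINK1 protein, normally rapidly degraded, was detected by immunofluorescence after 24 hour compound treatment of a stable cell line. Titration data (5 concentrations) came from laser-scanning cytometry, with CCCP-treated wells as controls.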
KB-3-1 tox = kills parental KB-3-1 adenocarcinoma cells; KB-3-1 viability, CellTiter-Glo ATP luminescence, 72 h; Potency, µM (doses to about 46.1 µM), usual class: cytotoxic; 400,000 tested, 1.4% active; further: on the % scale 0 is the no-effect control and ±100 the full control effect; nearly all actives have a fitted effect of over 60% in size
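Multi-concentration cytotoxicity screen in KB-3-1 cells grown in DMEM lacking phenol red with 10% FBS. After 72 h at 37 °C with compound, ATP-dependent luminescence was recorded.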
KB-V1 MDR tox = KB-V1 MDR subline cytotoxicity. Potency, µM (series often up to 46.1 µM), usual class: cytotoxic. 400,000 tested, 3.4% active. KB-V1 MDR cells viability, CellTiter-Glo, 72 h; further: on the % scale 0 is the no-effect control and ±100 the full control effect; nearly all actives have a fitted effect of over 60% in size
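Cells of the MDR subline KB-V1 are plated, dosed with compound at multiple concentrations, and incubated 72 h at 37 degrees C; CellTiter-Glo is then added and luminescence read after 10 min.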
SW480 rerep = DNA re-replication induction in SW480 cells | SW480 DNA re-replication, Hoechst DNA content imaging, 48 h | Potency, µM (highest dose often 46.1 µM), for inactives: top-dose re-replication activation, usual class: activators | 340,000 tested, 1.8% active | AID 624297; further: % of control where 0% means no effect; nearly all actives have a fitted effect of over 55% in size
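First, 250 cells per well were seeded. Next, compound or vehicle (23 nL) was pinned in, plates sat 48 hr at 37 C. Finally Hoechst was added for 40 min before fluorescence scanning.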
* hit, by the source's call; i = inactive; ? = inconclusive; nt = no result shown; [ ] = remark or other dose. Unless noted, the call rests on the fitted dose curve; in most records, active means well fitted curve in the direction sought with a large enough effect; inconclusive means small, poorly fitted or top-dose-only effect, or another doubt; inactive means no such curve, though single readings can be large; an effect the other way counts as inactive or inconclusive. Potency means the concentration at half of the fitted maximal effect.

SMILES | TSG101-PTAP inh | MCF10A rerep | PINK1 modulator | KB-3-1 tox | KB-V1 MDR tox | SW480 rerep
Cc1cccc(N2CCN(S(=O)(=O)c3c(C(=O)N4CCC(C)CC4)c(C)n(C)c3C)CC2)c1C | nt | nt | 4% | nt | nt | nt
CCOc1ccc(C2=NC(c3cccs3)=Nc3ccc(C(C)C)cc3N2)cc1 | nt | nt | 0% | i | i | nt
CN=C1S/C(=C\c2ccc(Cl)cc2)C(=O)N1C | 0% | ? | 0% | i | i | 23µM*
Cc1nnc(SCC(=O)N(CC(C)C)c2c(N)n(Cc3ccccc3)c(=O)[nH]c2=O)n1N | -3% | 2% | 3% | i | ? | 1.3µM*
CN(C)CC/C=C1/c2cc(F)ccc2Sc2ccc(Cl)cc21 | -3% | 44% | 0% | i | i | -80%
CCN(CC)CCOC(=O)c1ccc(NC(=O)c2cn(-c3ccccc3)nc2-c2cccs2)cc1 | -6% | 21µM* | -1% | i | i | -8%
CC(C)C(Cl)=NOC(=O)Nc1ccc(F)cc1 | -2% | 3.3µM* | -2% | i | i | ?
N=C(N)SCc1ccc(Cl)c2ccccc12 | -3% | ? | ? | i | 23µM* | -6%
COc1cc(-c2nnc(CSc3nnc(Nc4ccc(C(C)C)cc4)s3)o2)cc(OC)c1OC | 1% | 15µM* | 4% | i | 21µM* | 28%
Cc1cc(NC(=O)c2ccc(C(C)(C)C)cc2)no1 | -1% | 11% | 5% | i | i | 20%
COC(=O)c1c(C)[nH]c(C(=O)CN2C(=O)C3CC=CCC3C2=O)c1C (stereo not given) | -2% | 14% | 0% | i | 21µM* | 2%
CCC(NC(=O)Nc1nccs1)(C(F)(F)F)C(F)(F)F | -3% | 4% | 1% | i | i | 1%
O=C(CCCCCn1c(=S)[nH]c2cc3c(cc2c1=O)OCO3)N1CCN(C2CCCCC2)CC1 | 1% | ? | 3% | i | 21µM* | ?
Cc1c(Cl)cccc1-n1nc(C)c2c(C)cc(=O)n(CC(=O)N3CCCc4ccccc43)c21 | nt | nt | 1% | i | i | nt
O=C(Nc1ccc(N2CCN(C(=O)c3ccco3)CC2)cc1)c1ccc(Br)cc1 | -4% | 12% | 7% | i | i | -9%
CCCNC(=O)c1c(N)n(-c2cccc(OC)c2)c2nc3ccccc3nc12 | -7% | 7.3µM* | -4% | i | ? | ?
CCOC(=O)C1=C(O)c2ccccc2C(=O)/C1=C\c1ccc(CC)cc1 | 0% | 8.2µM* | 16%[38.3 µM] | 12µM* | ? | 6.5µM*
CCN(CC(=O)Nc1ccc2c(c1)OCCO2)C(=O)/C=C/c1ccc(OC)c(OC)c1 | -3% | -1% | 1% | ? | ? | -11%
Cc1cccc(NC(=O)c2sc3nc(-c4ccccc4)cn3c2C)n1 | 1% | -2% | nt | i | 21µM* | -3%
Nc1ccc(/C=C/c2nccc3ccccc23)cc1 | nt | nt | 1% | ? | ? | nt
NC(Cc1ccc(Cl)cc1)c1csc(NC(=O)NCC2CCCCC2)n1 (stereo not given) | nt | nt | -1% | ? | 16µM* | nt
COCCCNC(=O)c1c(N)n(-c2cccc(S(N)(=O)=O)c2)c2nc3ccccc3nc12 | 46% | 18µM* | 0% | i | i | 21µM*
CC(=O)Nc1ccc2c(c1)CCc1ccccc1-2 | -10% | 6% | 1% | i | i | -4%
S=c1sc2c(Cl)ncnc2n1-c1ccccc1 | -6% | 2.1µM* | -3% | ? | ? | ?
Cc1cc(C)cc(NS(=O)(=O)c2ccc(-c3cnc(C4CC4)o3)cc2)c1 | 1% | ? | 12% | 1.2µM* | 4.1µM* | -12%
SMILES | TSG101-PTAP inh | MCF10A rerep | PINK1 modulator | KB-3-1 tox | KB-V1 MDR tox | SW480 rerep
O=C(COc1cccc2c1CCN(Cc1ccc(Br)cc1)C2=O)NCc1ccco1 | -2% | 25% | 3% | ? | 2.6µM* | 0%
Cc1nc(NCc2ccccn2)c2c3c(sc2n1)CCCC3 | 0% | ? | 3% | i | i | 9%
COc1cc(-c2noc(C)c2C#CCO)cc(OC)c1OC | -4% | 13% | 1% | i | ? | 1%
CCOc1ccc(NC(=O)c2cc(-c3ccc(C)c(F)c3)on2)c([N+](=O)[O-])c1 | nt | nt | 14% | i | ? | nt
Cc1cc(NCCC(C)C)n2nc(C)c(-c3ccccc3)c2n1 | -2% | 15µM* | 21%[38.3 µM] | i | 21µM* | 8%
CCCCOC(=O)CSc1nnc(-c2cc(OC)c(OC)c(OC)c2)o1 | -5% | 23% | 4%[38.3 µM] | i | i | -14%
CCCN1CCN(c2ncnc3sc(C(=O)Nc4c(C)cc(C)cc4C)c(C)c23)CC1 | nt | nt | 1% | 21µM* | ? | nt
FC(F)(F)c1cnc(NNC(=S)Nc2ccccc2Cl)c(Cl)c1 | 0% | 2% | ? | 16µM* | ? | 1%
CN(C)CCCN(C(=O)c1ccc(S(=O)(=O)N2CCc3ccccc3C2)cc1)c1nc2c(F)cc(F)cc2s1 | -5% | 15% | 1% | i | i | 3.7µM*
CCCCN(C)C(=O)c1oc2ccc(S(=O)(=O)N3CCCCCC3)cc2c1C | nt | -8% | 3%[38.3 µM] | i | 2.6µM* | -2%
COc1ccccc1C1OC(c2cccc([N+](=O)[O-])c2)=NN1C(C)=O (stereo not given) | -5% | -1% | 1% | i | i | -2%
CN1CCN(c2ncnc3ccc(-c4cccc(C#N)c4)cc23)CC1 | nt | nt | -1% | nt | nt | nt
CC1CCC(C(C)C)C(OC(=O)COC(=O)c2ccc(=O)[nH]c2)C1 (stereo not given) | -11% | ? | -1% | i | i | -1%
Cc1csc2nc(COc3ccccc3NC(=O)c3ccc(C(C)(C)C)cc3)cc(=O)n12 | nt | nt | 1% | i | i | nt
COc1ccc(OC)c(NC(=O)Cc2c(C)n(C(=O)c3ccc(Cl)cc3)c3ccc(OC)cc23)c1 | nt | nt | 1% | ? | ? | nt
COCCNc1oc(-c2ccccc2)nc1S(=O)(=O)c1ccc(Br)cc1 | nt | nt | 1% | nt | nt | nt
CCc1ccc(CNC(=O)c2sc3ncccc3c2-n2c(C)ccc2C)cc1 | nt | nt | 3% | ? | i | nt
C=CCn1c(-c2cccc(Cl)c2)n[nH]c1=S | 0% | -3% | 0% | i | i | -3%[9.22 µM]
COc1ccccc1N(CC(=O)NCCSCc1cccc(C)c1)S(=O)(=O)c1ccccc1 | 0% | 18µM* | 2% | ? | ? | 16%
CCc1ccc(OCCNC(=O)c2ccccc2SCc2ccc(F)cc2)cc1 | 1% | ? | 5% | i | 18µM* | -8%
COc1ccc(/C=N/Nc2cc(C)nc3ccc(OC)cc23)c(OC)c1 | 1% | ? | -2% | ? | ? | 23µM*
CSc1nc(C(=O)NCc2nc(-c3cccc(NC(=O)c4ccc(C)s4)c3)oc2C)cs1 | nt | nt | 0% | nt | nt | nt
